This is an account of results in PubChem BioAssay (EPA / NIEHS).

Read-out in experiment [1]: TIMP metallopeptidase inhibitor 1 (TIMP1), TIMP1 (gene 7076)
In words: BSK_hDFCGF_TIMP1: BioMAP Diversity Plus: hDFCGF Assay for TIMP metallopeptidase inhibitor 1 (TIMP1) Biomarker Activity (AID 2283062). To be noted: primary human foreskin fibroblasts; actives raise or lower the signal. In short, it runs like this: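 Human skin fibroblasts (primary), hDFCGF system; compound exposure 24 h; TIMP-1 by ELISA; bidirectional fit vs DMSO negative control; overt cytotoxicity by SRB in parallel wells.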

Read-out in experiment [2]: Monokine induced gamma interferon (MIG), CXCL9 (gene 4283)
In words: BSK_hDFCGF_MIG: BioMAP Diversity Plus: hDFCGF Assay for Monokine induced gamma interferon (MIG) Biomarker Activity (AID 2283063). To be noted: primary human foreskin fibroblasts; actives raise or lower the signal. In short, it runs like this: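 Chemicals were added to primary human foreskin fibroblast cultures, which were sampled 24 h later. MIG levels were then quantified by ELISA and responses fitted in both directions relative to DMSO.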

Read-out in experiment [3]: Matrix Metallopeptidase 1 (MMP1), MMP1 (gene 4312)
Nature of the experiment: BSK_hDFCGF_MMP1: BioMAP Diversity Plus: hDFCGF Assay for Matrix Metallopeptidase 1 (MMP1) Biomarker Activity (AID 2283064). To be noted: primary human foreskin fibroblasts; actives raise or lower the signal. In short, it runs like this: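 Primary human foreskin fibroblasts in the hDFCGF system were dosed with test chemical, and MMP1 was measured by ELISA 24 h later. Values come from bidirectional curve fitting against the DMSO baseline.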

Read-out in experiment [4]: Vascular cell adhesion molecule 1 (VCAM1), VCAM1 (gene 7412)
In words: BSK_hDFCGF_VCAM1: BioMAP Diversity Plus: hDFCGF Assay for Vascular cell adhesion molecule 1 (VCAM1) Biomarker Activity (AID 2283065).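 On AC50: VCAM-1 protein level quantified by ELISA after 24 h chemical exposure.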 To be noted: primary human foreskin fibroblasts; actives raise or lower the signal. In short, it runs like this: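 Human foreskin fibroblast primary cells, chemical exposure 24 h; VCAM-1 by ELISA; bidirectional fit, DMSO = negative control/baseline.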

Read-out in experiment [5]: Plasminogen activator inhibitor-1 (PAI1), SERPINE1 (gene 5054)
Nature of the experiment: BSK_hDFCGF_PAI1: BioMAP Diversity Plus: hDFCGF Assay for Plasminogen activator inhibitor-1 (PAI1) Biomarker Activity (AID 2283066). Particulars: primary human foreskin fibroblasts; actives raise or lower the signal. In short, it runs like this:
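PAI-1 levels, determined by ELISA, served as the endpoint in human foreskin fibroblast cultures exposed to compound for 24 h, with DMSO as baseline.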

Read-out in experiment [6]: Intercellular Adhesion Molecule 1 (ICAM1), ICAM1 (gene 3383)
Nature of the experiment: BSK_KF3CT_ICAM1: BioMAP Diversity Plus: KF3CT Assay for Intercellular Adhesion Molecule 1 (ICAM1) Biomarker Activity (AID 2283067). To be noted: primary human keratinocytes with fibroblasts; actives raise or lower the signal. In short, it runs like this: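 ICAM-1 levels are measured by ELISA 24 h after dosing a primary human co-culture of keratinocytes and foreskin fibroblasts. Activity in either direction is fitted relative to DMSO vehicle.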

Read-out in experiment [7]: Interferon-gamma inducible Protein 10 (IP10), CXCL10 (gene 3627)
Nature of the experiment: BSK_KF3CT_IP10: BioMAP Diversity Plus: KF3CT Assay for Interferon-gamma inducible Protein 10 (IP10) Biomarker Activity (AID 2283068). Particulars: primary human keratinocytes with fibroblasts; actives raise or lower the signal. In short, it runs like this:
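Human keratinocyte plus foreskin fibroblast primary co-culture exposed to test chemical for 24 h; IP-10 measured by ELISA. Concentration-response fitted bidirectionally against DMSO control as baseline.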

The nature of experiment [8]: BSK_KF3CT_SRB: Viability Assessment in the BioMAP Diversity Plus: KF3CT Assay (AID 2283069).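 Further: total protein by sulforhodamine B staining as a cytotoxicity measure; read 24 h after compound addition.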 To be noted: primary human keratinocytes with fibroblasts. In short, it runs like this: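 Human primary keratinocyte plus foreskin fibroblast co-culture exposed to chemicals for 24 h. Total protein measured by 0.1% sulforhodamine B staining after 10% TCA fixation, read at 560 nm; bidirectional fitting versus DMSO baseline.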

Read-out in experiment [9]: Interleukin-1 alpha (IL1a), IL1A (gene 3552)
Nature of the experiment: BSK_KF3CT_IL1a: BioMAP Diversity Plus: KF3CT Assay for Interleukin-1 alpha (IL1a) Biomarker Activity (AID 2283070). To be noted: primary human keratinocytes with fibroblasts; actives raise or lower the signal. In short, it runs like this:
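Human keratinocyte plus foreskin fibroblast primary co-culture, sampled 24 h after chemical dosing. IL-1a measured by ELISA; responses fitted bidirectionally against DMSO baseline (negative control), so gain or loss of signal both count.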

Read-out in experiment [10]: TIMP metallopeptidase inhibitor 2 (TIMP2), TIMP2 (gene 7077)
Nature of the experiment: BSK_KF3CT_TIMP2: BioMAP Diversity Plus: KF3CT Assay for TIMP metallopeptidase inhibitor 2 (TIMP2) Biomarker Activity (AID 2283071). To be noted: primary human keratinocytes with fibroblasts; actives raise or lower the signal. In short, it runs like this: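 Keratinocyte–fibroblast co-culture, 24 h exposure; TIMP-2 ELISA, DMSO-normalised bidirectional fit. Parallel SRB (0.1%, TCA-fixed, 560 nm) total-protein staining gauges cytotoxicity.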

Molecules are shown by their SMILES. The source holds several records for some structures; these can differ, active in one and inactive in another. Calls of active or inactive are those of the source. How the source made its calls: active means hit-call score of the fitted dose curve at least 0.9, where 1 is the maximum; inactive means score below 0.9.

In the case of `CCCCCCCC1CCC(=O)O1` (stereo not given), the outcome in [1], in experiment [2], in experiment [3], in [4], in experiment [5] and in [6] was inactive. Further, the result in experiment [7], in experiment [8], in [9] and in experiment [10] was inactive.
For `OCCNCCO`, the result in experiment [1], in experiment [2], in experiment [3], in [4], in experiment [5] and in experiment [6] was inactive. Besides, the result in experiment [7], in experiment [8], in experiment [9] and in [10] was inactive.
In the case of `CC(C)C(=O)Nc1ccc([N+](=O)[O-])c(C(F)(F)F)c1`, the result in [1], in [2], in [3], in [4], in [5] and in [6] was inactive. Besides, the result in [7], in experiment [8], in [9] and in experiment [10] was inactive.
The AC50 is the concentration at which the activity in the assay is half-maximal. On to `OCc1c[nH]c2ccccc12`, for which the result in experiment [1], in experiment [2], in experiment [6], in experiment [7], in experiment [8] and in experiment [9] was inactive. In addition, in [10], the result was inactive. Also, the results for the AC50 in experiment [3], in [4] and in experiment [5] were 0.655 µM (active), 3.97 µM (active) and 4.75 µM (active), respectively.
On to `Nc1ccn([C@@H]2O[C@H](CO)[C@@H](O)[C@@H]2O)c(=O)n1`, for which the result in [1], in [2], in [3], in experiment [4], in experiment [5] and in [6] was inactive. The outcome in experiment [7], in experiment [8], in experiment [9] and in experiment [10] was inactive.
On to `CCCCC(CC)C(=O)OCCOCCOCCOC(=O)C(CC)CCCC` (stereo not given), for which the result in [1], in [2], in [3], in experiment [4], in [5] and in [6] was inactive. Besides, the result in [7], in [8], in experiment [9] and in experiment [10] was inactive.
For the molecule `CCCCN1C(=O)[C@@H]([C@H](O)C2CCCCC2)NC(=O)C12CCN(Cc1ccc(Oc3ccc(C(=O)O)cc3)cc1)CC2`, the outcome in experiment [1], in [2], in experiment [5], in experiment [6], in experiment [7] and in [8] was inactive. The result in experiment [9] and in experiment [10] was inactive. Besides, the values for the AC50 in experiment [3] and in experiment [4] were 7.18 µM (active) and 31 µM (active), respectively.
Take `CCn1nc(C)c2c1C(=O)NCC(c1ccc(O)cc1)=N2`: the outcome in experiment [1], in experiment [2], in experiment [3], in experiment [4], in experiment [6] and in experiment [7] was inactive. The outcome in experiment [8], in [9] and in [10] was inactive. In addition, the AC50 in [5] was 1.14 µM (active).
`C[C@]12C=CC(=O)C=C1CC[C@H]1[C@@H]3C[C@@H](O)[C@](O)(C(=O)CO)[C@@]3(C)C[C@H](O)[C@@]12F`: the result in experiment [1], in [2], in experiment [4], in experiment [5], in [6] and in experiment [7] was inactive. Besides, the result in [8], in experiment [9] and in experiment [10] was inactive. Also, in experiment [3], the AC50 is 0.148 µM (active).
On to `CCCCOC(=O)c1ccccc1`, for which the outcome in experiment [2], in experiment [3], in experiment [4], in [5], in [6] and in experiment [7] was inactive. For the same molecule, the result in experiment [8], in experiment [9] and in experiment [10] was inactive.
`OC[C@H]1O[C@@H]2O[C@H]3[C@H](O)[C@@H](O)[C@@H](O[C@H]4[C@H](O)[C@@H](O)[C@@H](O[C@H]5[C@H](O)[C@@H](O)[C@@H](O[C@H]6[C@H](O)[C@@H](O)[C@@H](O[C@H]7[C@H](O)[C@@H](O)[C@@H](O[C@H]1[C@H](O)[C@H]2O)O[C@@H]7CO)O[C@@H]6CO)O[C@@H]5CO)O[C@@H]4CO)O[C@@H]3CO`: the outcome in experiment [2], in [3], in experiment [4], in experiment [5], in experiment [6] and in experiment [7] was inactive. The result in [8], in [9] and in experiment [10] was inactive.
In the case of `O=C(NO)C1(NS(=O)(=O)c2ccc(Oc3ccc(F)cc3)cc2)CCOCC1`, the outcome in [1], in experiment [2], in [3], in [4], in [5] and in experiment [6] was inactive. Also, the outcome in [7], in experiment [8], in [9] and in experiment [10] was inactive.
Regarding `c1ccc2cc3ccccc3cc2c1`, the outcome in experiment [1], in [2], in experiment [3], in experiment [4], in experiment [5] and in experiment [6] was inactive. The outcome in experiment [7], in experiment [8], in experiment [9] and in experiment [10] was inactive.
For the molecule `COc1cc2c(c(OC)c1OC)-c1ccc(OC)c(=O)cc1[C@@H](NC(C)=O)CC2`, the result in experiment [1], in [2], in [5], in experiment [6], in [7] and in experiment [8] was inactive. In addition, the outcome in experiment [9] and in [10] was inactive. The AC50 in [3] was 2.82 µM (active); in experiment [4], 2.32 µM (active).
As for `CC1(C)C(=O)N(Cl)C(=O)N1Cl`, the result in experiment [1], in experiment [2], in experiment [3], in experiment [4], in [5] and in [6] was inactive. Also, the outcome in experiment [7], in experiment [8], in [9] and in experiment [10] was inactive.
Regarding `OCC(CO)(CO)CO`, the result in experiment [1], in [2], in [3], in [4], in [5] and in [6] was inactive. Besides, the result in experiment [7], in experiment [8], in experiment [9] and in [10] was inactive.
In the case of `OCCC(F)(F)C(F)(F)C(F)(F)C(F)(F)F`, the outcome in experiment [2], in [3], in experiment [4], in experiment [5], in [6] and in [7] was inactive. Further, the result in experiment [8], in experiment [9] and in experiment [10] was inactive. Further, the AC50 in experiment [9] is 8.32 µM (active).
For `COCc1nnc(-c2ccc[n+]([O-])c2)n1-c1c(Cl)c(Cl)cc2[nH]c(=O)c(=O)[nH]c12`, the outcome in [2], in experiment [3], in [4], in experiment [5], in experiment [6] and in experiment [7] was inactive. Further, the outcome in experiment [8], in [9] and in experiment [10] was inactive.
In the case of `Cc1cccc(O)c1C`, the outcome in experiment [2], in experiment [3], in [4], in [5], in experiment [6] and in [7] was inactive. In addition, the result in [8], in experiment [9] and in [10] was inactive.
As to `FC(F)=C(F)C(F)(F)C(F)(F)C(F)(F)C(F)(F)C(F)(F)C(F)(F)F`, the outcome in [2], in experiment [3], in experiment [4], in experiment [5], in [6] and in [7] was inactive. Moreover, the result in experiment [8], in [9] and in experiment [10] was inactive.
